PubChem BioAssay AID624330 (Southern Research Specialized Biocontainment Screening …, 2012)
Out of some 340,000 compounds screened, about 2,100 (0.62%) were called active.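 How the source made its calls: active means first-screen hits whose inhibition reached a set limit at any dose in the follow-up dose series; inconclusive means inhibition above the set first-screen limit but never retested; inactive means the rest.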 Only a sample is shown. Entries with a potency or affinity are not part of this list.

These compounds were tested against Rac GTPase-activating protein 1 (Homo sapiens) (UniProt Q9H0H5) (assay: MgcRacGAP GTPase-activating activity inhibitors, confirmation, biochemical, ADP Hunter fluorescence, primary and confirmatory (AID 624330;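 further: fluorescence reports GDP produced by GAP-driven GTP hydrolysis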)). Conditions: MgcRacGAP-stimulated Rac1 GTP hydrolysis, at 30 µM, active compounds read high, GST-tagged Rac1 F28L mutant substrate.
Chain of Rac GTPase-activating protein 1 (Homo sapiens) (Q9H0H5 whole entry, looked up): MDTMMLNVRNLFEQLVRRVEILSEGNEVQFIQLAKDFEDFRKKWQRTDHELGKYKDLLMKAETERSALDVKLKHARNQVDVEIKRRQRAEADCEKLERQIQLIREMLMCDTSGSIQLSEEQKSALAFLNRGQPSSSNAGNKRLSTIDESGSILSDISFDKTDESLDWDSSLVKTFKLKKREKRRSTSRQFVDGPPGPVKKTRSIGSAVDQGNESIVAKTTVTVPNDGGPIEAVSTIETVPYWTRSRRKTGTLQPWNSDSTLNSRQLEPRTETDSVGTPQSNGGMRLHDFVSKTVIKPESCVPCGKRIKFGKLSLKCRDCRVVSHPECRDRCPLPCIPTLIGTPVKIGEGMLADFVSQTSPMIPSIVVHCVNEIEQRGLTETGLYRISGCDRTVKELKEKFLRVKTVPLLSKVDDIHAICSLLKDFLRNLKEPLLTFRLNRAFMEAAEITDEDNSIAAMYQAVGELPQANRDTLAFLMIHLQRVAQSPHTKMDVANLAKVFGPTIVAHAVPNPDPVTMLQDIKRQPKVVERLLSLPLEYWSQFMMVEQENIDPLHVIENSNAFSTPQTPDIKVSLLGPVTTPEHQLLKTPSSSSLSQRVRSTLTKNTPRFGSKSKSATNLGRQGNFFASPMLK

inhibition, inactive:
COc1ccc2c(c1)C(c1ccccc1)=NNC(c1ccco1)=N2 2.48%
N#CC1=C(S)N(c2ccccc2)C(c2ccc(-c3ccc(Cl)c(Cl)c3)o2)NC1=O (stereo not drawn) 24.7%
Cc1ccc(N2C(S)=C(C#N)C(=O)NC2c2ccco2)cc1 (stereo not drawn) 49.9%
N#CC1=C(S)N(c2ccccc2)C(c2ccc(-c3cc(Cl)ccc3Cl)o2)NC1=O (stereo not drawn) 19.7%
COc1ccc(C2NC(=O)C(C#N)=C(S)N2c2ccccc2)cc1OC (stereo not drawn) 42.4%
COc1ccc(N2C(S)=C(C#N)C(=O)NC2c2ccco2)cc1 (stereo not drawn) 38.5%
N#CC1=C(S)N(c2ccccc2)C(c2ccco2)NC1=O (stereo not drawn) 1.78%
O=C(COC(=O)c1cc(F)c(F)cc1Cl)NC1CCCCCC1 -27.4%
CCN(CC)S(=O)(=O)c1ccc(N2CCN(c3ccccc3O)CC2)nc1 5.53%
Clc1ccc(NCc2nnc3n2CCCCC3)cc1 10.6%
CC(=O)N1CCOc2ccc(S(=O)(=O)Nc3ncccc3C)cc21 4.93%
Cc1ccc(NC(=O)Cc2nc(COC(=O)c3c(F)cccc3Cl)cs2)cc1 2.55%
O=C1c2ccccc2/C(=C\c2ccc(Br)s2)N1c1ccccc1 1.75%
COc1ccc(N2CCN(C(=O)c3cc(=O)[nH]c4ccccc34)CC2)cc1 18.3%
COc1ccc(N2CCN(CC(O)COC(c3ccccc3)c3ccccc3)CC2)cc1 (stereo not drawn) 8.7%
COc1ccc(C(OCC(O)CN2CCC(O)CC2)c2ccc(OC)cc2)cc1 (stereo not drawn) 6.25%
OC(COC(c1ccc(F)cc1)c1ccc(F)cc1)CN1CCCC1 (stereo not drawn) 31.4%
OC(COC(c1ccc(F)cc1)c1ccc(F)cc1)CN1CCc2ccccc2C1 (stereo not drawn) 20.1%
CCOC(=O)Cc1csc(NC(=O)c2ccc(C)o2)n1 3.9%
Cc1nc(SCc2ccc([N+](=O)[O-])cc2)nc2ccccc12 8.16%
O=C1CSC(=S)N1c1ccccc1 -7.87%
O=C(COc1ccccc1)NN1C(=O)CSC1=S 6.09%
O=C(Cn1cc([N+](=O)[O-])cn1)NCc1cc2ccccc2[nH]1 8.44%
CCOc1cc(N2CCOCC2)c(OCC)cc1NC(=O)c1cc(C)cc(C)c1 10.8%
CCOc1cc(N2CCOCC2)c(OCC)cc1NC(=O)Cc1ccccc1 10.9%
CCOc1cc(N2CCOCC2)c(OCC)cc1NC(=O)c1ccccc1 27.1%
CCOc1cc(N2CCOCC2)c(OCC)cc1NC(=O)c1ccc(C)cc1 19.8%
CC(C)CN1CC(Br)C(=O)NC1=O (stereo not drawn) 4.9%
COc1ccc(CCNC(=S)Nc2ccccc2)cc1 12.5%
COc1ccc(C)cc1NC(=O)C(=O)N/N=C(\C)CC(=O)Nc1cccnc1 -2.35%
N#CCC(=N)N1CCN(c2ccc(F)cc2)CC1 1.28%
CN(C(=O)OC(C)(C)C)[C@H](Cc1ccccc1)C(=O)N[C@H]1CCCCNC1=O 4.78%
CCS(=O)(=O)c1ccc(O)c(NC(=O)/C=C/c2ccccc2)c1 5.42%
Cc1cc(NC(=O)/C=C/c2ccccc2)c(C(C)C)cc1O 12.2%
CCC1(c2ccccc2)NC(=O)N(CC(=O)N(CC(=O)Nc2ccccc2C(F)(F)F)Cc2ccco2)C1=O (stereo not drawn) 1.52%
COc1ccc(C)cc1NC(=O)c1cc(S(=O)(=O)N2CCOCC2)cn1C 10.3%
CCOC(=O)C1CCN(C(=O)COC(=O)c2oc3ccccc3c2C)CC1 7.79%
COc1ccc(/C=N/NC(=O)c2ccc(=O)[nH]n2)cc1OC 8.66%
CCOC(=O)N/N=C/c1ccc(OC)c(O)c1 18.6%
COc1ccc(/C=N/NC(=O)c2cccc(C(=O)N/N=C/c3ccc(OC)c(OC)c3)n2)cc1OC 5.53%
COc1cc(/C=N/NC(=O)c2cccc(C(=O)N/N=C/c3ccc(O)c(OC)c3)n2)ccc1O 9.56%
CC(C)NC(=O)c1cc2n(n1)C(C(F)(F)F)CC(c1ccco1)N2 (stereo not drawn) 5.2%
C=CCn1c(SCC(=O)NCCOC)nnc1-c1cc2c(s1)CCC(CC)C2 (stereo not drawn) 7.45%
O=C1c2cc([N+](=O)[O-])ccc2-c2ncccc21 -4.67%
Cn1c(=O)[nH]c(=O)c2c1nc(Sc1ccccc1)n2CCc1ccccc1 0.88%
CCC(C)(O)c1[nH]c2ccc(C(F)(F)F)cc2c1C (stereo not drawn) 5.14%
OCCNCCO -1.48%
O=C1c2ccccc2C(=O)c2c(Nc3ccc(CCO)cc3)ccc(O)c21 15.2%
O=C1c2ccccc2C(=O)c2c(NCc3cccnc3)cccc21 1.26%
CN1C(=O)c2cccc(NCCCCCCN3C(=O)c4ccccc4C3=O)c2C1=O 5.81%
CNc1cccc2c1C(=O)c1ccccc1C2=O 6.76%
CN1C(=O)c2cccc(NCCCN3C(=O)c4ccccc4C3=O)c2C1=O 10.7%
CC(C)Oc1ccc(C(=O)NC2=NCCS2)cc1 6.37%
Cc1cccc(NC(=O)CSc2nnnn2-c2cccnc2)c1 4.2%
Cc1cc(C)c(NC(=O)CN(C)C(=O)CCN2C(=O)C3CCCCC3C2=O)c(C)c1 (stereo not drawn) 11.4%
Cn1c(SCC(=O)NCC2CCCO2)nnc1-c1cccc(NC(=O)c2ccccc2F)c1 (stereo not drawn) 2.1%
COCCCNC(=O)COc1ccc(S(=O)(=O)Nc2ccccc2)cc1 5.23%
NCC12CC3CC(CC(O)(C3)C1)C2 9.89%
NC(=O)CC12CC3CC(C1)CC(CC(N)=O)(C3)C2 -1.41%
COCC(C)NCc1cccc2ccccc12 (stereo not drawn) 26.8%
COCC(C)NCc1ccc(C)cc1C (stereo not drawn) 16.8%
CCOc1ccccc1N1CC(C(=O)Nc2cc(Cl)ccc2C)CC1=O (stereo not drawn) -1.6%
Cc1ccc(Cl)cc1N1CCN(C(=O)CN(C2CCCCC2)S(C)(=O)=O)CC1 1.2%
